Compound activity deposited in PubChem by National Center for Advancing Translational Sciences (NCATS).
Hits are enriched below; roughly 0.43% of the tested compounds scored in any of these assays.
GAA glycogen mod: qHTS Assay for Inhibitors and Activators of Human alpha-Glucosidase Cleavage of Glycogen | recombinant GAA, glycogen substrate, Amplex Red glucose oxidase fluorescence | AID 2100, 2009 | Potency, µM (top dose mostly 76.4 µM), without a hit: at the highest dose activity change, negative = inhibition, actives largely listed as inhibitors | actives 0.38% (n = 300,000);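 also: potency is read from the fitted curve at half-maximal effect; 0% = full enzyme reaction and -100% = no-enzyme basal signal; the screen sought inhibitors and activators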
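Recombinant human alpha-glucosidase (4 nM final) hydrolysed bovine liver glycogen (30 ug) for 40 min at 37 C in pH 5.0 citrate/phosphate with 0.01% Tween-20. Released glucose detected by glucose oxidase/Amplex Red, Ex 573/Em 610 nm. Compounds up to 77 uM; AC50 from Hill fits.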
GLA inh pH 4.5: qHTS Assay for Inhibitors of Human alpha-Galactosidase at pH 4.5 | Alpha-galactosidase A (Homo sapiens), P06280 | 230,000 tested, under 10 active | purified enzyme, 4-MU-alpha-Gal fluorescence, pH 4.5 | activity change, negative = inhibition, % at 105 µM;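 also: 0% = full activity with enzyme and -100% = basal without enzyme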
Target sequence (P06280 whole entry, looked up): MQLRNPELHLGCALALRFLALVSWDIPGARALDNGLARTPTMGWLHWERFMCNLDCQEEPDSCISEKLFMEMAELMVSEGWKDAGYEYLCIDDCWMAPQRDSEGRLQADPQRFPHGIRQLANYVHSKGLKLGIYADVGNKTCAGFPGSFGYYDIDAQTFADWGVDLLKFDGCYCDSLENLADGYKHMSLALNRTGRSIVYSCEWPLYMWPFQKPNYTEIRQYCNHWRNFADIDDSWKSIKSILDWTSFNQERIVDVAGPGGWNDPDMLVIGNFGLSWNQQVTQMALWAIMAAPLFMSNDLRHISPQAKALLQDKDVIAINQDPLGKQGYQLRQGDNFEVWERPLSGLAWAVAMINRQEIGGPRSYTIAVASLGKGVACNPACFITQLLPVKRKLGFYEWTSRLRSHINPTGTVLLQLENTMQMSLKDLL
N370S GC mod: qHTS Assay for Inhibitors and Activators of N370S glucocerebrosidase as a Potential Chaperone Treatment of Gaucher Disease; N370S GC spleen homogenate, 4MU-glucoside fluorescence; actives 0.092% (n = 330,000); Potency, µM (doses to about 59.4 µM), without a hit: at the highest dose activity change, negative = inhibition, most hits filed as inhibitors;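 also: potency is read from the fitted curve at half-maximal effect; 0% = full enzyme activity and -100% = no enzyme basal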
GAA inhib: qHTS Assay for Inhibitors of Human alpha-Glucosidase as a Potential Chaperone Treatment of Pompe Disease; Lysosomal alpha-glucosidase (Homo sapiens), P10253; purified human GAA, 4-MU-alpha-glucoside fluorescence; Potency, µM (top dose mostly 76.9 µM), inactives show at the highest dose activity change, negative = inhibition, usual class: inhibitors; actives 0.005% (n = 200,000); AID 1466, 2008;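 also: potency is read from the fitted curve at half-maximal effect; plate controls were uninhibited enzyme wells for no effect and no-enzyme background for full effect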
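Fluorogenic assay: 4 nM human alpha-glucosidase with 400 uM 4-methylumbelliferyl-alpha-D-pyranoside in 50 mM citrate/phosphate, 0.005% Tween-20, pH 5.0, 20 min at room temperature. Compounds tested up to 77 uM; AC50 from Hill fits.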
GAA spleen mod: qHTS Assay for Inhibitors and Activators of Human alpha-Glucosidase From Spleen Homogenate. human spleen homogenate, 4-MU-alpha-glucoside fluorescence. AID 2112, 2009. Potency, µM (series often up to 79.9 µM), without a hit: at the top dose activity change, negative = inhibition, usual class: inhibitors. actives 0.006% (n = 240,000);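 also: potency is read from the fitted curve at half-maximal effect; 0% = enzyme with vehicle and -100% = no enzyme basal signal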
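AC50 values come from Hill-equation fits of concentration-response data, normalized to no-enzyme and full-activity controls. Enzyme source: 1 ug human spleen homogenate; 1 mM fluorogenic 4-MU glucoside, pH 5.0 citrate buffer, 37 C, 40 min.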
aGal spleen mod: qHTS Assay for Inhibitors and Activators of Human alpha-Galactosidase From Spleen Homogenate. human spleen homogenate, 4MU-alpha-Gal fluorescence, 40 min. Potency, µM (top dose mostly 80 µM), without a hit: at the highest dose activity change, negative = inhibition, usual class: inhibitors. AID 2107, 2009. actives 0.008% (n = 240,000). Alpha-galactosidase A (Homo sapiens), P06280;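 also: potency is read from the fitted curve at half-maximal effect; 0% = enzyme with vehicle and -100% = no enzyme basal signal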
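qHTS titration in buffer at pH 5.0. Alpha-galactosidase activity in spleen homogenate was measured via 4-methylumbelliferone release from 1 mM fluorogenic substrate after 40 min at 37C and a pH 10 stop. AC50 came from Hill fits of control-normalized data.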
Active calls of the source: *; ? = inconclusive; / = no result given; [ ] = remark or other dose. Calls follow the shape of the dose curve; as a rule, active = well fitted curve in the direction sought with a large enough effect; inconclusive = small, poorly fitted or top-dose-only effect, or another doubt; inactive = no such curve, though single readings can be large; an effect the other way counts as inactive or inconclusive.

SMILES	GAA glycogen mod	GLA inh pH 4.5	N370S GC mod	GAA inhib	GAA spleen mod	aGal spleen mod
CCOC(=O)N1CCN(c2ccc(O)cc2)CC1	25µM*	5	11%	-6%	0%	0%
CC1(C)C([N+](=O)[O-])C(c2ccc(O)cc2)NC(c2ccc(O)cc2)C1[N+](=O)[O-] (configuration not stated)	4%	0	8.9µM*	-2%	0%	-9%
COc1cc(CN2CCN(C(=O)CC(C)C)CC2)cc(OC)c1O	40µM*	-6	-20%	-5%	3%	0%
Cc1ccc(Nc2cc(C)nc(-c3ccccc3O)n2)cc1	-11%	1	?	-11%	1%	1%
CCn1c(COc2ccc(C)cc2)nnc1SCC(=O)NCc1ccco1	3%	-3	-6%	-5%	4%	0%
COc1ccc(NCc2ccc([N+](=O)[O-])s2)cc1	?	5	-4%	0%	1%	3%
CC1CCc2c(nc3ncnn3c2N2CCN(c3ccccc3F)CC2)C1 (configuration not stated)	1%	-3	-3%	-3%	-5%	?
CCOc1cccc(/C=N/NC(=S)Nc2ccccc2[N+](=O)[O-])c1O	2%	-8	2%	3%	0%	-6%
Cc1cccc(NS(=O)(=O)c2ccc(C(=O)N3CCN(c4ccccc4O)CC3)cc2)c1C	4.5µM*	/	-5%	/	/	/
COc1ccc(N(CC(=O)NC2CCCC2)S(=O)(=O)c2c(C)[nH]c(=O)[nH]c2=O)cc1	-1%	0	8.9µM*	0%	-2%	2%
COc1cc(/C=N/Nc2ccc(C(=O)O)cc2)ccc1O	5.6µM*	-12[21.1 µM]	-20%	-10%	-4%	-1%
O=C1Cc2ccccc2C(=O)N1OCc1ccc(Cl)cc1Cl	25µM*	0	-6%	4%	-4%	-8%
COc1cc(/C=N/Nc2ccc(C(=O)O)cc2)cc(OC)c1OC	?	-16	3%	/	2%	-16%
Cc1cc(=O)oc2c(CN(C)Cc3ccccc3)c(O)ccc12	-4%	?	?	?	?	?
CC1CC2(C)Oc3ccccc3C3OCC1(COC(=O)Nc1ccccc1)C(C)C32 (configuration not stated)	/	-3	6%	/	10%	-2%
CCC1CN(C(=O)N2CCC(C(=O)O)CC2)c2cc(C)ccc2O1 (configuration not stated)	-15%[76.3 µM]	/	/	/	/	/
O=C(O)c1c(-c2ccccc2)oc2ccc(OCc3c(F)cccc3Cl)cc12	6%[76.3 µM]	/	/	/	/	/
CSc1nn(Cc2cccc(Cl)c2)c(N(C(C)=O)C(C)=O)c1S(=O)(=O)c1ccccc1	-13%[76.3 µM]	/	/	/	/	/
CCCCn1c(=O)c2oc3ccccc3c2n(Cc2cccc(C)c2)c1=O	12%[76.3 µM]	/	/	/	/	/
C#CCOCCOCCOCCNc1nc(N2CCN(C(=O)CCCCCCCCCCNC(=O)[C@H](CO)n3cc(CCCCCN)nn3)CC2)nc(N2CCN(C(=O)CCCCCCCCCCNC(=O)[C@H](CCCN=C(N)N)n3cc(C[C@@H](C)CC)nn3)CC2)n1	/	/	13µM*	/	/	/
O=C[C@@H]1CCCN1C(=O)[C@@H]1CCCN1C(=O)OCc1ccccc1	/	/	-2%	/	-6%	9%
COc1cc(/C=N/NC(=O)NC2CCCCC2)ccc1O	25µM*	-10	?	/	2%	-3%
Oc1ccc(/C=N/Nc2ccc(Cl)nn2)cc1O	6.3µM*	/	-7%	/	/	/
